Test results reported in PubChem BioAssay (Tox21).
A number with no mark means an inactive call. Records with an inconclusive call do not appear. The source made the active and inactive calls. The call rests on the fitted dose curve; in most records, active means well fitted curve in the direction sought with a large enough effect in the repeat runs; inconclusive means weak or mixed curves; inactive means no such curve, though single readings can be large; an effect the other way counts as inactive or inconclusive.

assay: A CellTox Green Cytotoxicity Assay to monitor cytotoxicity in HEK293 cells - 0 hour (AID 1224869); conditions: CellTox Green fluorescence; series mostly up to 76.8 µM; cytotoxicity: at the top concentration; further: nearly all actives have a fitted effect of over 50% in size
Outline: (§1)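 Read-out: fluorescence of a cell-impermeant cyanine dye staining DNA of dead cells, proportional to cytotoxicity. HEK293, 600 cells/well with reagent, compound (23 nL DMSO) added after 5 h; reads at 0, 8, 16, 24, 32, 40 h.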
On the % scale 0 is the no-effect control and ±100 the full control effect.

Compound	cytotoxicity
N#CCCC#N	-2.47%
Nc1ccccc1Cl	0.512%
ClCCOCOCCCl	1.7%
CNC(=O)O/N=C(\C)SC	-1.61%
CC1CN1P(=O)(N1CC1C)N1CC1C (stereo not given)	5.18%
BrCCCCCCBr	-1.51%
COc1cccc(C(=O)NN(C(=O)c2cc(C)cc(C)c2)C(C)(C)C)c1C	-11.1%
CNC(=O)Oc1ccccc1C1OCCO1	-1.21%
O=C1CN=C(c2ccccc2)c2cc([N+](=O)[O-])ccc2N1	0.389% [at 35.3 µM]
O=C(NCO)NCO	-5.28%
CC1CCC(=O)O1 (stereo not given)	-2.41%
CCCCCCBr	-1.23%
O=c1oc2ccccc2c(O)c1C1CCCc2ccccc21 (stereo not given)	-14.2%
CCCCCCI	0.0263%
OCCBr	0.186%
CCCCP(CCCC)CCCC	-5.77%
CCNc1nc(NC(C)C)nc(OC)n1	-0.121%
CNC(=O)Oc1ccc(N(C)C)c(C)c1	3.64%
CC1(C)C(=O)NC(=O)NC1=O	22.8%

Compound	cytotoxicity
Clc1ccccc1N1CCNCC1	-15% [at 35.3 µM]
ClCC(Cl)(Cl)Cl	-4.16%
c1ccc(N2CCNCC2)cc1	-9.06% [at 35.3 µM]
NC(=S)C(N)=S	-0.918%
C=CC1CC=CCC1 (stereo not given)	-5.09%
OCCSCSCCO	5.21%
CC1(C)COP(Oc2ccccc2)OC1	-7.04%
CC(C)CC#N	-1.95%
CN1CCC(O)(c2ccc(F)cc2)C(C(=O)c2ccc(F)cc2)C1 (stereo not given)	4.06% [at 35.3 µM]
CC1COC2(c3ccccc3Cl)c3cc(Cl)ccc3NC(=O)CN12 (stereo not given)	-0.0023% [at 35.3 µM]
O=C1CN2CCOC2(c2ccccc2Cl)c2cc(Cl)ccc2N1 (stereo not given)	-1.85% [at 35.3 µM]
ClC(Br)Br	2.96%
[O]=[Cd]	-6.33%
ClC(Cl)C(Cl)Cl	-0.803%
C[N+](=O)[O-]	1.99%
CC(N)=S	-0.368%
C#CCN1C(=O)COc2cc(F)c(N3C(=O)C4=C(CCCC4)C3=O)cc21	-0.599%
[As]#[In]	-4.12%
CC(C)(C)NCC(O)c1cc(Cl)c(N)c(Cl)c1 (stereo not given)	15.9% [at 35.3 µM]

assay: qHTS RealTime-Glo MT Cell Viability Assay in HepG2 cells - 40 hour (AID 1224870); conditions: RealTime-Glo luminescence; series mostly up to 76.8 µM; activity change, negative = cytotoxic: at the top concentration; further: nearly all actives have a fitted effect of over 50% in size; further: potency means the concentration at half of the fitted maximal effect
Outline: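 Real-time viability: cells seeded at 600 per well together with NanoLuc and cell-permeant prosubstrate, compounds added after 5 h incubation. Luminescence tracked at 0, 8, 16, 24, 32 and 40 h of exposure.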

Compound	activity change, negative = cytotoxic	Potency
N#CCCC#N	1.08%	
Nc1ccccc1Cl	3.48%	
ClCCOCOCCCl	-1.69%	
CNC(=O)O/N=C(\C)SC	-0.407%	
CC1CN1P(=O)(N1CC1C)N1CC1C (stereo not given)	3.62%	
BrCCCCCCBr	0.0258%	
COc1cccc(C(=O)NN(C(=O)c2cc(C)cc(C)c2)C(C)(C)C)c1C	-24%	
CNC(=O)Oc1ccccc1C1OCCO1	3.06%	
O=C1CN=C(c2ccccc2)c2cc([N+](=O)[O-])ccc2N1	-1.51% [at 35.3 µM]	
O=C(NCO)NCO	3.85%	
CC1CCC(=O)O1 (stereo not given)	-0.291%	
CCCCCCBr	3.65%	
CCCCCCI		24.6 µM (active)
OCCBr	-0.195%	
CCCCP(CCCC)CCCC	0.727%	
CCNc1nc(NC(C)C)nc(OC)n1	-4.04%	
CNC(=O)Oc1ccc(N(C)C)c(C)c1	1.02%	

Compound	activity change, negative = cytotoxic	Potency
CC1(C)C(=O)NC(=O)NC1=O	-0.215%	
Clc1ccccc1N1CCNCC1	1.68% [at 35.3 µM]	
ClCC(Cl)(Cl)Cl	-4.21%	
c1ccc(N2CCNCC2)cc1	0.589% [at 35.3 µM]	
NC(=S)C(N)=S	-0.245%	
C=CC1CC=CCC1 (stereo not given)	2.35%	
OCCSCSCCO	0.587%	
CC1(C)COP(Oc2ccccc2)OC1	-0.254%	
CC(C)CC#N	0.722%	
CC1COC2(c3ccccc3Cl)c3cc(Cl)ccc3NC(=O)CN12 (stereo not given)	-7.72% [at 35.3 µM]	
O=C1CN2CCOC2(c2ccccc2Cl)c2cc(Cl)ccc2N1 (stereo not given)	0.628% [at 35.3 µM]	
ClC(Br)Br	1.35%	
[O]=[Cd]	1.1%	
ClC(Cl)C(Cl)Cl	2.49%	
C[N+](=O)[O-]	1.1%	
CC(N)=S	0.639%	
[As]#[In]	-0.151%	

assay: A CellTox Green Cytotoxicity Assay to monitor cytotoxicity in HEK293 cells - 40 hour (AID 1224871); conditions: CellTox Green fluorescence; series mostly up to 76.8 µM; cytotoxicity increase: at the top concentration; further: nearly all actives have a fitted effect of over 45% in size
Outline: as §1

Compound	cytotoxicity increase
N#CCCC#N	-0.413%
Nc1ccccc1Cl	2.12%
CNC(=O)O/N=C(\C)SC	-8.61%
CC1CN1P(=O)(N1CC1C)N1CC1C (stereo not given)	2.56%
BrCCCCCCBr	-0.509%
COc1cccc(C(=O)NN(C(=O)c2cc(C)cc(C)c2)C(C)(C)C)c1C	-9.34%
CNC(=O)Oc1ccccc1C1OCCO1	-2.6%
O=C1CN=C(c2ccccc2)c2cc([N+](=O)[O-])ccc2N1	16.1% [at 35.3 µM]
O=C(NCO)NCO	-10.5%
CC1CCC(=O)O1 (stereo not given)	-3.65%
CCCCCCBr	-5.06%
O=c1oc2ccccc2c(O)c1C1CCCc2ccccc21 (stereo not given)	-19.1%
CCCCCCI	15.8%
OCCBr	0.0792%
CCCCP(CCCC)CCCC	1.22%
CNC(=O)Oc1ccc(N(C)C)c(C)c1	-0.68%
Clc1ccccc1N1CCNCC1	-20.7% [at 35.3 µM]
ClCC(Cl)(Cl)Cl	-4.64%
c1ccc(N2CCNCC2)cc1	-11.3% [at 35.3 µM]
C=CC1CC=CCC1 (stereo not given)	-11.7%
OCCSCSCCO	0.893%
CC(C)CC#N	-9.2%
CC1COC2(c3ccccc3Cl)c3cc(Cl)ccc3NC(=O)CN12 (stereo not given)	8.32% [at 35.3 µM]
O=C1CN2CCOC2(c2ccccc2Cl)c2cc(Cl)ccc2N1 (stereo not given)	-2.58% [at 35.3 µM]
ClC(Br)Br	1.05%
ClC(Cl)C(Cl)Cl	-6.53%
CC(N)=S	-4.9%
C#CCN1C(=O)COc2cc(F)c(N3C(=O)C4=C(CCCC4)C3=O)cc21	-10.4%
[As]#[In]	-11.8%
CC(C)(C)NCC(O)c1cc(Cl)c(N)c(Cl)c1 (stereo not given)	9.72% [at 35.3 µM]

assay: qHTS RealTime-Glo MT Cell Viability Assay in HEK293 cells - 16 hour (AID 1224872); conditions: RealTime-Glo luminescence; series mostly up to 76.8 µM; activity change, negative = cytotoxicity: at the top concentration; further: top concentration of the series differs between compounds; nearly all actives have a fitted effect of over 50% in size
Outline: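 Homogeneous bioluminescent viability format in HEK293 cells (600 cells/well). Following 5 h at 37 C/5% CO2, 23 nL compound was pintooled; the signal was measured repeatedly during 40 h incubation.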

Compound	activity change, negative = cytotoxicity
N#CCCC#N	11.7%
Nc1ccccc1Cl	4.86%
CNC(=O)O/N=C(\C)SC	5.57%
CC1CN1P(=O)(N1CC1C)N1CC1C (stereo not given)	13.4%
BrCCCCCCBr	-8.56%
COc1cccc(C(=O)NN(C(=O)c2cc(C)cc(C)c2)C(C)(C)C)c1C	-7.24%
CNC(=O)Oc1ccccc1C1OCCO1	3.19%
O=C1CN=C(c2ccccc2)c2cc([N+](=O)[O-])ccc2N1	-10.8% [at 35.3 µM]
O=C(NCO)NCO	-0.696%
CCCCCCBr	9.9%
CCCCCCI	-6.78%
OCCBr	3.18%
CCCCP(CCCC)CCCC	-1.89%
CCNc1nc(NC(C)C)nc(OC)n1	-9.8%
CNC(=O)Oc1ccc(N(C)C)c(C)c1	-13.9%
CC1(C)C(=O)NC(=O)NC1=O	-8.55%
Clc1ccccc1N1CCNCC1	0.335% [at 35.3 µM]

Compound	activity change, negative = cytotoxicity
ClCC(Cl)(Cl)Cl	2.1%
c1ccc(N2CCNCC2)cc1	21.2% [at 35.3 µM]
NC(=S)C(N)=S	23.6%
C=CC1CC=CCC1 (stereo not given)	0.711%
OCCSCSCCO	6.08%
CC1(C)COP(Oc2ccccc2)OC1	4.86%
CC(C)CC#N	-0.0492%
CN1CCC(O)(c2ccc(F)cc2)C(C(=O)c2ccc(F)cc2)C1 (stereo not given)	-13.7% [at 35.3 µM]
O=C1CN2CCOC2(c2ccccc2Cl)c2cc(Cl)ccc2N1 (stereo not given)	0.66% [at 35.3 µM]
ClC(Br)Br	10.3%
[O]=[Cd]	4.65%
ClC(Cl)C(Cl)Cl	-0.0909%
C[N+](=O)[O-]	22.2%
CC(N)=S	13.1%
C#CCN1C(=O)COc2cc(F)c(N3C(=O)C4=C(CCCC4)C3=O)cc21	-1.27%
CC(C)(C)NCC(O)c1cc(Cl)c(N)c(Cl)c1 (stereo not given)	3.01% [at 35.3 µM]
